Where two headings read alike, the source gives them in different places.
Assays:
DMPK2 = tested on: T1, DMPK2; details: concentration: 1 μM, replicates: in singlicate; n = 1
T1 construct: gene CDC42BPG

DMPK = details: concentration: 1 μM, replicates: in singlicate; n = 1
DRAK1 = tested on: T2, DRAK1; details: concentration: 1 μM, replicates: in singlicate; n = 1
T2 construct: gene STK17A

DRAK2 = tested on: T3, DRAK2; details: concentration: 1 μM, replicates: in singlicate; n = 1
T3 construct: gene STK17B

DYRK1A = details: concentration: 1 μM, replicates: in singlicate; n = 1
DYRK1B = details: n = 1
DYRK2 = details: concentration: 1 μM, replicates: in singlicate; n = 1
EGFR = details: concentration: 1 μM, replicates: in singlicate; n = 1
EIF2AK1 = details: concentration: 1 μM, replicates: in singlicate; n = 1
EPHA1 = details: concentration: 1 μM, replicates: in singlicate; n = 1
[1] = concentration: 1 μM, replicates: in singlicate
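Note: KINOMEscan kinase panel screen.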

Row | Structure (SMILES) | %Inh (DMPK2) [%] | %Inh (DMPK) [%] | %Inh (DRAK1) [%] | %Inh (DRAK2) [%] | %Inh (DYRK1A) [%] | %Inh (DYRK1B; 1 µM) [%] | %Inh (DYRK2) [%] | %Inh (EGFR) [%] | %Inh (EIF2AK1) [%] | %Inh (EPHA1) [%] | %Inh (DYRK1B; [1]) [%]
1 | CS(=O)(=O)Cc1ccc(Nc2nccc(-c3c(-c4cccc(NC(=O)C5CCCCC5)c4)nn4ncccc34)n2)cc1 [GSK350559] | 35 | 0 | 0 | 0 | 26 | 0 | 5 | 68 | 22 | 6 | 
2 | Cn1cncc1C(=O)NC1CCN(c2ccnc(Nc3ccc(F)cc3)n2)C1 (stereo not shown) [GSK1379717] | 0 | 0 | 0 | 0 | 0 |  | 0 | 15 | 3 | 2 | 21
3 | COc1ccc(Nc2nccc(N3CCC(NC(=O)C(C)c4ccc(Cl)cc4)CC3)n2)cc1 (stereo not shown) [GSK1379812] | 6 | 1 | 0 | 0 | 99.2 |  | 19 | 0 | 0 | 0 | 0
4 | O=C1NC(=O)C(c2ccc(Cl)cc2)=C1Nc1cccc(Cl)c1 [SB-317651] | 0 | 0 | 4 | 0 | 15 |  | 1 | 20 | 4 | 0 | 52

Source: paper PMC5540273 (PLoS ONE, 2017)
